TROY signal inh: inhibitors of TROY-driven NF-kB signaling, primary screen, Q293 LMP1-TROYcd cells, NF-kB luciferase, uHTS; Q293 LMP1-TROYcd NF-kB luciferase reporter, 4 h; inhibition, % at 10 µM; 0.98% of 360,000 active;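 active means compounds whose plate-normalised and pattern-corrected inhibition of the luciferase reporter signal at the single screening dose is 50% or more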
CF NFkB block: inhibitors of PAF-induced NF-kB signaling, primary screen, cell-based, GFP fluorescence, uHTS | AID 588850, 2011 | 0.86% of 360,000 active | KKLEB NF-kB-GFP reporter, GFP fluorescence overnight | inhibition, % at 5 µM;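 active means at least 50% inhibition at 5 µM, scaled per plate between neutral and stimulator controls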;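 further: PAF is a Pseudomonas aeruginosa culture filtrate used as stimulus; plate controls were PAF-stimulated DMSO wells for no effect and unstimulated DMSO wells for full effect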
TWEAK-Fn14 inh: inhibitors of TWEAK-Fn14 signaling, primary screen, luciferase reporter cells, uHTS | TWEAK-stimulated Fn14 reporter cells, luciferase luminescence, 8 h | inhibition, % at 10 µM | 2% of 360,000 active; in the data active means inhibition above about 50%
KKLEB cytotox: cytotoxicity in KKLEB CF airway cells, primary screen, cytotoxicity control for CF NF-kB inhibitor project, cell-based, uHTS, fluorescence assay plates; KKLEB CF airway cells viability, ATPlite luminescence, overnight; hits give low values; cells stimulated with P. aeruginosa culture filtrate; activity change (cytotoxicity), % at 5 µM; 0.36% of 360,000 active; AID 602141, 2011;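 active means corrected activity change at or below -50% at 5 µM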
HIF-2a block: HIF-2a reporter inhibitors, primary screen, luminescence, 786-0 RCC cells | 786-0 RCC cells HIF-2a reporter, luciferase luminescence, overnight | inhibition, % at 18.8 µM | 0.72% of 360,000 active | AID 624352, 2012;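 active means inhibition of the luminescence signal of 40% or more relative to plate controls, in a single-dose primary screen at 18.75 µM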
Peg3 prom inh-1: Peg3 promoter-driven luciferase inhibitors, primary screen, cell-based, HeLa, luciferase luminescence; HeLa PEG-Prom luciferase reporter, overnight; inhibition, % at 20 µM; 1.7% of 360,000 active; AID 588405, 2011;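 active means inhibition of at least 50% at 20 µM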
Peg3 prom inh-2: Peg3 promoter reporter inhibitors, retest, confirmation, cell-based, HeLa, luciferase reporter, single concentration | shares compounds with Peg3 prom inh-1 | HeLa PEG-Prom luciferase reporter, luminescence, overnight | inhibition, % at 20 µM | 84% of 1,300 active;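 active means at 20 µM dose, 40% or more inhibition averaged across four replicates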
CF NFkB inh conf: inhibitors of PAF-induced NF-kB signaling, retest, confirmation, cell-based, GFP fluorescence, single concentration; KKLEB CF airway cells, overnight; inhibition, % at 5 µM; 64% of 1,300 active; shares compounds with CF NFkB block; AID 602472, 2012; in the data active means inhibition above about 40%;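 further: stimulus PAF is a Pseudomonas aeruginosa filtrate and not platelet activating factor; plate controls were DMSO wells with stimulus for no effect and unstimulated DMSO wells for full effect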
Mdm2 MdmX conf: retested Mdm2-MdmX interaction blockers, confirmation, cell-based, luminescence, single concentration, set 2. shares compounds with HIF-2a block. SaOS-2 split-luciferase Mdm2/MdmX complementation. inhibition, % at 8 µM. 99% of 740 active;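 active means mean inhibition of the luminescence signal across two replicates at or above 26 percent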
Target sequence (O15151 whole entry, looked up): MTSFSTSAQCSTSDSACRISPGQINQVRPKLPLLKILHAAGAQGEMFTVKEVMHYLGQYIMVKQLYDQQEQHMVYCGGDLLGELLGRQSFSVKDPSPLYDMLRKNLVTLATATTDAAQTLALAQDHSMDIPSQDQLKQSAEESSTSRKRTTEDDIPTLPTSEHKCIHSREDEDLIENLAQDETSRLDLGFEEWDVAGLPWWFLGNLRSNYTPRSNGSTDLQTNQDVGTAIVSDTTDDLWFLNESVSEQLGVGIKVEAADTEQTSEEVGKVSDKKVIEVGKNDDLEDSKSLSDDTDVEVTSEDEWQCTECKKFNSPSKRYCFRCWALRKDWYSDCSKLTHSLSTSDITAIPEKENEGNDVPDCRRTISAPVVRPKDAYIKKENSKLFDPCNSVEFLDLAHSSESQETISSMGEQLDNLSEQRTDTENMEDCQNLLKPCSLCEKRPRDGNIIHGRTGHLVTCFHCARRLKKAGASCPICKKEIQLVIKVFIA
Target sequence (Q00987 whole entry, looked up): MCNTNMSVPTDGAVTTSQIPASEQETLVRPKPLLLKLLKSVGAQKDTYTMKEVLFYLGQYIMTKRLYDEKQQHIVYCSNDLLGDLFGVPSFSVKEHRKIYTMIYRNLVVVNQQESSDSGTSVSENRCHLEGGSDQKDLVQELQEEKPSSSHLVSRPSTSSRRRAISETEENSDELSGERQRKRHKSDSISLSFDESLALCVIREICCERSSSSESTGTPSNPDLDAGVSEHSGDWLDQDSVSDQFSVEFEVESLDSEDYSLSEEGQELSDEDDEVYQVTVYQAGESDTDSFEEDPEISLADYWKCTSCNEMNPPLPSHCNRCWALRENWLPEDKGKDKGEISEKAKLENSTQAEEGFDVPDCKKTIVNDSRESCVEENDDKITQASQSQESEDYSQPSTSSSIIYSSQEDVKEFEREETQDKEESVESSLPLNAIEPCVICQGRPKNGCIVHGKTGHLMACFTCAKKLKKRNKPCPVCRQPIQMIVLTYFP
HIF-2a inh conf: HIF-2a reporter inhibitor retest, confirmation, luminescence, 786-0 RCC cells; shares compounds with HIF-2a block; HIF-2a luciferase reporter luminescence, overnight; inhibition, % at 18.8 µM; 56% of 1,800 active;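 active means mean inhibition across four replicates of at least 40 percent at the single tested concentration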
HIF-1a cs: HIF-1a luciferase reporter signal reduction – MiaPaCa-2 cells, single concentration, counter-screen for HIF-2a inhibitor project, confirmation. MiaPaCa-2 HIF-1a luciferase reporter, desferoxamine, overnight. 72% of 1,800 active. shares compounds with HIF-2a block. inhibition, % at 18.8 µM;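 active means mean inhibition of the reporter signal across four replicates at the single tested dose of 50% or more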
Numbers without * were called inactive; . = no result shown. The list is not random: actives were taken first. Their share in the collection is about 4%.

SMILES	TROY signal inh	CF NFkB block	TWEAK-Fn14 inh	KKLEB cytotox	HIF-2a block	Peg3 prom inh-1	Peg3 prom inh-2	CF NFkB inh conf	others
Cc1nn(C(C)(C)C)c(C)c1/C=N/OC(=O)Nc1ccc(Cl)c(Cl)c1	87*	8	105*	-8	94*	106*	97*	.	HIF-2a inh conf=98*;HIF-1a cs=100*
O=C1c2cccc3cc([N+](=O)[O-])cc(c23)C(=O)N1CCN1CCCC1	-27	-190	-43	-20	-50	112*	99*	.	Mdm2 MdmX conf=101*
Cc1ccc(C(=O)NCCc2cccs2)cc1	69*	-13	85*	-24	44*	62*	44*	.	HIF-2a inh conf=62*;HIF-1a cs=57*
CC1=C(C(=O)OCc2ccc3c(c2)OCO3)C(c2ccc(Cl)cc2)NC(=O)N1 (centres undefined)	70*	93*	94*	-37	33	53*	29	.	Mdm2 MdmX conf=95*
COC(=O)c1cc(=O)n(CCc2ccccc2)c(=Nc2ccc(F)cc2)s1	-17	-1	11	-14	10	15	.	.
CCc1sc(C(=O)Nc2cccc(-n3cnnn3)c2)cc1C	-29	-1	12	2	-54	-38	.	.
Cc1cccc2cc(C(c3nnnn3Cc3ccccc3)N3CCN(C)CC3)c(=O)[nH]c12 (centres undefined)	-13	-7	8	-15	4	4	.	.
COC(=O)c1ccc(-c2ccc(OC)c([C@H]3[C@H]4C=CC[C@@H](C)[C@@H]4C(=O)N3Cc3ccccc3)c2)cc1	8	66*	-17	-12	24	29	.	53*
CN(CCc1ccccc1)C(=O)c1cccc(NC(=O)Cc2cccc([N+](=O)[O-])c2)c1	8	-6	-3	3	-8	5	.	.
C[C@@H]1CC=C[C@H]2[C@H]1C(=O)N(Cc1ccccc1)[C@H]2c1ccc2ccccc2c1Br	16	74*	17	-35	42*	33	.	54*	HIF-2a inh conf=23;HIF-1a cs=72*
Cc1ccc(C(=O)Nc2ncc([N+](=O)[O-])s2)cc1	80*	31	100*	-6	53*	76*	56*	.	HIF-2a inh conf=80*;HIF-1a cs=93*
C/C(=N\OCc1cccc(C(=O)O)c1)c1ccc(Cl)cc1	-73	-14	-4	4	73*	55*	36	.	HIF-2a inh conf=79*;HIF-1a cs=-104
COc1ccc(-n2nc(C(=O)NCC(=O)Nc3cc(OC)c(OC)c(OC)c3)c3ccccc3c2=O)cc1OC	4	83*	1	-26	6	55*	44*	90*
O=[N+]([O-])c1ccc(N2CCCCC2)cc1NCCOc1ccccc1	-27	15	-11	-24	-86	-40	.	.
Cc1nc2c(-c3ccccc3)c(C)[nH]n2c(=O)c1Cc1ccccc1	24	-9	25	3	9	29	.	.
CCCCCCCCCCCCCCC(O)C[N+](C)(CCO)CCO (centres undefined)	0	55*	-50	-34	73*	70*	73*	56*	HIF-2a inh conf=39;HIF-1a cs=84*
Cc1cc(Sc2ncnc(N)c2[N+](=O)[O-])ncn1	13	66*	51*	5	16	106*	100*	.
COc1ccc(-c2cc(-c3ccc(F)cc3)nc(N3CCN(C)CC3)n2)cc1	-15	-19	-1	-35	52*	80*	58*	.	HIF-2a inh conf=1;HIF-1a cs=70*
O=C(NC1CCCCC1)C1CCC(=O)N(Cc2cccc(C(F)(F)F)c2)C1 (centres undefined)	1	-16	0	1	0	22	.	.
CN[C@H]1C[C@H]2c3[nH]c4ccc(-c5ccc(OC)cc5)cc4c3CCN2C(=O)[C@H]1[C@H](C)O	-6	35	28	-12	-3	101*	98*	.
Cc1ccc(C(=O)COC(=O)c2nc(Cl)ccc2Cl)cc1	-27	-5	12	8	13	-3	.	.
Cc1cccc(CN2C(=O)/C(=C\c3ccc(C(=O)NCCN4CCOCC4)cc3)Sc3ccccc32)c1	62*	82*	41	5	9	92*	92*	-16
CC(=O)Nc1ccc(-c2ccnc3c2CC(C(=O)NCC2CC2)O3)cc1 (centres undefined)	6	4	22	-19	9	8	.	.
CN(C)CCNC(=O)CCn1nc(-c2ccc(Cl)cc2)ccc1=O	-11	15	0	-11	20	10	.	.
COc1c(Br)cc(Br)cc1/C=N/NC(=O)c1ccncc1	-5	-9	-1	7	9	18	.	.
SMILES	TROY signal inh	CF NFkB block	TWEAK-Fn14 inh	KKLEB cytotox	HIF-2a block	Peg3 prom inh-1	Peg3 prom inh-2	CF NFkB inh conf	others
O=C(Nc1ccncc1)Nc1ccncc1	14	1	11	-3	16	3	.	.
CC1CCCC(NC(=O)COC(=O)c2n[nH]c3ccccc23)C1C (centres undefined)	-4	17	-21	6	12	-1	.	.
COc1ccc(N(C(=O)CCl)C(C(=O)NC2CCCCC2)c2cccnc2)cc1 (centres undefined)	-13	38	47	-42	31	100*	99*	.	Mdm2 MdmX conf=103*
CCc1ccc(CN2CCC(C(=O)Nc3ccc(Oc4ccccc4)nc3)CC2)o1	16	-20	13	-3	18	16	.	.
COc1ccc(NC(=O)CNc2ccccc2C(C)=O)cc1S(=O)(=O)N1CCOCC1	13	-13	-8	4	8	-9	.	.
COc1cc(/C=C2\SC(=S)N(CCC(=O)NC3CCCC3)C2=O)cc(OC)c1OC	15	6	-5	-6	7	38	.	.
COc1cc2c(c(OC)c1OC)C(c1ccccc1C)CC(=O)O2 (centres undefined)	-6	-4	9	4	-5	5	.	.
